Drawing on PubChem BioAssay, this text covers composite z-score, composite Z-score and z-score for eight compounds.

Structures are written as SMILES. Active and inactive are the calls of the source.

The target of one assay is Albumin (Bos taurus) (UniProt P02769). Nature of the assay: bovine serum albumin binders on microarray, profiling panel, artefact control for SMM control protein annotation, biochemical, small-molecule microarray, Alexa647 label, 635/667 nm fluorescence (AID 1118).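 Further: score merges 667 nm emission intensity and signal-to-noise per printed compound spot.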 As to conditions: BSA-A647 binding, fluorescence 635 nm, higher = more signal.
Sequence of Albumin (Bos taurus) (P02769 whole entry, looked up): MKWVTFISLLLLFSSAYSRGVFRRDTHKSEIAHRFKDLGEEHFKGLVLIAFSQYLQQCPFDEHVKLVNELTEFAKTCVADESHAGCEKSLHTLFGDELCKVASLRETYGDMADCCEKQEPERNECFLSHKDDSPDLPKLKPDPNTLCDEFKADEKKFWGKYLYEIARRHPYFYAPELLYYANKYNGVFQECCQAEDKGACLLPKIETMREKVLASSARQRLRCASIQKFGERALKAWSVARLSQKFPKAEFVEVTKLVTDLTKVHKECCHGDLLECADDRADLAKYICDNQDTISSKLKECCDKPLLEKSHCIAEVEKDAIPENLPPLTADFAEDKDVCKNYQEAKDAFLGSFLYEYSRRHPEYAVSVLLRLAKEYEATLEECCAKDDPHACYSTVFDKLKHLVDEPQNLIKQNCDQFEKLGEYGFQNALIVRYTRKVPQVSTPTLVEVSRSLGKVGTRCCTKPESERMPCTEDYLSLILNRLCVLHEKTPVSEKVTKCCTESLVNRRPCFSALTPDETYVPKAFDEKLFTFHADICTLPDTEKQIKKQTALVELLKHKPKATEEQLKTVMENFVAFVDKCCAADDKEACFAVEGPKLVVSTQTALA
Assay [1] can be described thus: small-molecule microarray binders of probe aXIP, primary screen, biochemical, NeuroSMM set, 635/667 nm fluorescence (AID 1119).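 Further: probe is the protein aXip251-270 applied at 1 µg/mL to compound-printed slides; binding of probe to printed compounds measured as 667 nm fluorescence plus signal to noise.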 Conditions: higher = more signal, called active from +8 up or from −8 down.
Assay [2] in a line: small-molecule binders of probe aNOTCH3, primary screen, biochemical, small-molecule microarray, 635/667 nm fluorescence (AID 1120).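 Further: probe is a biotin-tagged antibody raised against NOTCH3 rather than NOTCH3 protein; score merges spot fluorescence near 667 nm with spot signal to noise.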 Conditions: higher = more signal.
The nature of assay [3]: small-molecule binders of probe aNOTCH2, primary screen, biochemical, small-molecule microarray, 635/667 nm fluorescence (AID 1121).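 Further: score merges feature fluorescence read at 667 nm with its signal to noise.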 As to conditions: higher = more signal.
Assay [4] deals with Carbonic anhydrase 2 (Homo sapiens) (UniProt P00918). The assay is described as follows: CAII small-molecule binders, profiling panel, biochemical, small-molecule microarray, Alexa647-labelled CAII (AID 1122). Conditions: CAII-A647 binding fluorescence, higher = more signal.
Assay [5] is described as follows: COS7 lysate on small-molecule microarray, probe aHis, 635 nm (AID 1123).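 Further: z-score combines 667nm fluorescence intensity with signal-to-noise per printed compound spot.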 Conditions: COS7 cell lysate, fluorescence, higher = more signal.
A short description of assay [6]: compound binding in COS7 lysate, probe aLAP1, primary screen, cell lysate, small-molecule microarray (AID 1124).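 Further: lysate comes from COS7 cells expressing LAP1 and is applied at 0.3 µg/mL; score merges spot fluorescence near 667 nm with signal-to-noise over triplicate slides.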 As to conditions: probe aLAP1, fluorescence, higher = more signal.
The next assay deals with Sam68 (KHDRBS1). The assay is described as follows: Sam68 small-molecule binders, primary screen, biochemical, small-molecule microarray, 635 nm fluorescence (AID 1125).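 Further: score merges 667 nm channel intensity with signal to noise over triplicate slides.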 Conditions: small-molecule microarray binding, higher = more signal.
Assay [7] concerns Chordin-like protein 2 (CHRDL2). The assay is described as follows: CHRDL2 small-molecule binders, primary screen, biochemical, small-molecule microarray, 635 nm fluorescence (AID 1126).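 Further: printed compound slides probed with Chrdl2 protein at 4 µg/mL for 1 h at 4 C; score merges 667 nm emission intensity with signal to noise over three replicate slides.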 As to conditions: small-molecule microarray binding, fluorescence 635 nm; higher = more signal.
The target in assay [8] is Concanavalin-A (Canavalia ensiformis) (UniProt P02866). The assay is described as follows: ConA small-molecule binders, primary screen, artefact control for SMM control protein annotation, biochemical, small-molecule microarray, Alexa647 label, 635 nm (AID 1127).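 Further: z combines 667 nm emission intensity with signal-to-noise across three replicate slides.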 As to conditions: ConA-A647 binding fluorescence, higher = more signal.
Sequence of Concanavalin-A (Canavalia ensiformis) (P02866 whole entry, looked up): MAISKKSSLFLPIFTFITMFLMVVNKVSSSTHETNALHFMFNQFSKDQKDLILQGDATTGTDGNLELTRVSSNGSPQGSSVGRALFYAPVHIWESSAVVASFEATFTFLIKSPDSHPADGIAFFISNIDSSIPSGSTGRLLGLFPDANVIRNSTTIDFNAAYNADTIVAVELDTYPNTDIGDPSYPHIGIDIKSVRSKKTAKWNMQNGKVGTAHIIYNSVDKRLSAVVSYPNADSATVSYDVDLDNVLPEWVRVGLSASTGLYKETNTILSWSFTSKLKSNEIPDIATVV
A short description of assay [9]: anti-His antibody binders, primary screen, artefact control for SMM control protein annotation, biochemical, small-molecule microarray, 635 nm fluorescence (AID 1128).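 Further: score merges feature fluorescence with signal-to-noise for each printed compound spot.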 As to conditions: anti-His Alexa647 antibody binding, higher = more signal.
Assay [10] concerns Human papillomavirus type 1a E7 protein (residues 1-88). Nature of the assay: HPV1a E7 small-molecule binders, primary screen, biochemical, small-molecule microarray, residues 1-88, 635 nm (AID 1129). As to conditions: small-molecule microarray binding, fluorescence 635 nm; higher = more signal.
Assay [11] has as its target Focal adhesion kinase 1 (Homo sapiens) (UniProt Q05397). The assay is described as follows: small-molecule microarray binders of FAK, primary screen, biochemical, 635/667 nm fluorescence, BSA, DTT (AID 1130).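 Further: composite of spot emission at 667 nm and signal to noise over triplicate slides.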 Conditions: PTK2 binding, 635 nm fluorescence, higher = more signal.
Assay [12] has as its system Fibrinogen (Alexa647-labelled). The assay is described as follows: fibrinogen binders on compound microarrays, profiling panel, artefact control for SMM control-protein annotation, biochemical, small-molecule microarray, 635/667 nm fluorescence (AID 1131).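 Further: z-score merges 667 nm fluorescence with per-spot signal-to-noise over triplicate slides.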 As to conditions: fibrinogen-A647 binding fluorescence, higher = more signal.
The target of assay [13] is Follistatin (Homo sapiens) (UniProt P19883). The assay is described as follows: follistatin binders on small-molecule microarrays, primary screen, biochemical, small-molecule microarray, 635/667 nm fluorescence (AID 1132). Conditions: FST binding, 635 nm fluorescence, higher = more signal.
Sequence of Follistatin (Homo sapiens) (P19883 whole entry, looked up): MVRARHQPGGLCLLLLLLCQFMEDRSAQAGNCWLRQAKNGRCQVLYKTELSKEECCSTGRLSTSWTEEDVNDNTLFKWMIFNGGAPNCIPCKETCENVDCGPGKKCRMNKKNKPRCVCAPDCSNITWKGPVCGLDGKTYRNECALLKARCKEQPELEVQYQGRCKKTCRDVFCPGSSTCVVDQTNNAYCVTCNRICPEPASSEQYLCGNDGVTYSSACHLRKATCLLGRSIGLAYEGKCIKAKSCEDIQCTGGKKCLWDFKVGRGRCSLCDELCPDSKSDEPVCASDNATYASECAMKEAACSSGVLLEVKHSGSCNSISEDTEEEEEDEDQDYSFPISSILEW
Assay [14] concerns the target Fibroblast growth factor 2 (Homo sapiens) (UniProt P09038). The assay is described as follows: FGF2 binders on small-molecule microarrays, primary screen, biochemical, small-molecule microarray, 635/667 nm fluorescence (AID 1133). Conditions: small-molecule microarray binding, FGF2, fluorescence 635/667; higher = more signal.
Assay [15] in a line: mitochondrial membrane potential change in A549 cells, profiling panel, cell-based, JC-1 fluorescence, basal, 24 h, 100 nL (AID 1138).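 Further: A549 lung adenocarcinoma cells under basal conditions with no added stimulus; test concentration not given here.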 Conditions: higher = more signal.
The test system of a further assay is Lefty1. The assay is described as follows: Lefty1 binders on small-molecule microarrays, primary screen, biochemical, small-molecule microarray, 635/667 nm fluorescence (AID 1139). As to conditions: small-molecule microarray binding, fluorescence 635/667; higher = more signal.
Assay [16] deals with wheat germ agglutinin (Triticum aestivum), Alexa647-labelled. Nature of the assay: wheat germ agglutinin binders on compound microarrays, profiling panel, artefact control for SMM control-protein annotation, biochemical, small-molecule microarray, 635/667 nm fluorescence (AID 1140).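 Further: score merges 667 nm feature emission with signal to noise over triplicate slides.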 Conditions: WGA-A647 binding, 635 nm fluorescence, higher = more signal.
In assay [17] the target is Luciferin 4-monooxygenase (Photinus pyralis) (UniProt P08659). Nature of the assay: firefly luciferase enzyme inhibitors, primary screen, biochemical, luminescence, purified enzyme, 2006 set (AID 1141).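 Further: cell-free assay with purified firefly luciferase at 100 ng per well in PBS; test concentration not given here.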 Conditions: SteadyGlo luminescence, 30 min, higher = more signal, called active from +8 up or from −8 down.
Sequence of Luciferin 4-monooxygenase (Photinus pyralis) (P08659 whole entry, looked up): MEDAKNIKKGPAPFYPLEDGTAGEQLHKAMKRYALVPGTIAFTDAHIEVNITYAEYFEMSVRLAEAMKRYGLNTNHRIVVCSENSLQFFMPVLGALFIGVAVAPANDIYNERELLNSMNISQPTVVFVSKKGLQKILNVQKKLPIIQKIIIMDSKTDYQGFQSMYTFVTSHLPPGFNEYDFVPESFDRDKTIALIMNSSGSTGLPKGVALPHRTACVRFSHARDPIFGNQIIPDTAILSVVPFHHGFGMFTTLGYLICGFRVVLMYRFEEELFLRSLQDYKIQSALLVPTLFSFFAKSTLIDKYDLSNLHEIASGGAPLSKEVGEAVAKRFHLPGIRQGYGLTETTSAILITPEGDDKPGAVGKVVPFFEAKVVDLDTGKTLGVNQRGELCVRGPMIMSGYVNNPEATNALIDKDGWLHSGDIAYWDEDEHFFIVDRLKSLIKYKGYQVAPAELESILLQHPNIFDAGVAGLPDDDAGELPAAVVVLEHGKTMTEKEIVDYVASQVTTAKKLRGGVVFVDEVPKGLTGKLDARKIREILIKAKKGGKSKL

Sequence of Fibroblast growth factor 2 (Homo sapiens) (P09038 whole entry, looked up): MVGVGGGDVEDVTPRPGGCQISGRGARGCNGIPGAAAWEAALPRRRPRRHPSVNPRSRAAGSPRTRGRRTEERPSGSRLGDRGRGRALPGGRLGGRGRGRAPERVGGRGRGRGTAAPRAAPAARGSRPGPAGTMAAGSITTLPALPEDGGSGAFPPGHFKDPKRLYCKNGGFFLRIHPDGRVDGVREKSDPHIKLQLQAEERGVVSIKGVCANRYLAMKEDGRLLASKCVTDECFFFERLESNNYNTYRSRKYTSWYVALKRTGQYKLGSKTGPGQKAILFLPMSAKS
Sequence of Focal adhesion kinase 1 (Homo sapiens) (Q05397 whole entry, looked up): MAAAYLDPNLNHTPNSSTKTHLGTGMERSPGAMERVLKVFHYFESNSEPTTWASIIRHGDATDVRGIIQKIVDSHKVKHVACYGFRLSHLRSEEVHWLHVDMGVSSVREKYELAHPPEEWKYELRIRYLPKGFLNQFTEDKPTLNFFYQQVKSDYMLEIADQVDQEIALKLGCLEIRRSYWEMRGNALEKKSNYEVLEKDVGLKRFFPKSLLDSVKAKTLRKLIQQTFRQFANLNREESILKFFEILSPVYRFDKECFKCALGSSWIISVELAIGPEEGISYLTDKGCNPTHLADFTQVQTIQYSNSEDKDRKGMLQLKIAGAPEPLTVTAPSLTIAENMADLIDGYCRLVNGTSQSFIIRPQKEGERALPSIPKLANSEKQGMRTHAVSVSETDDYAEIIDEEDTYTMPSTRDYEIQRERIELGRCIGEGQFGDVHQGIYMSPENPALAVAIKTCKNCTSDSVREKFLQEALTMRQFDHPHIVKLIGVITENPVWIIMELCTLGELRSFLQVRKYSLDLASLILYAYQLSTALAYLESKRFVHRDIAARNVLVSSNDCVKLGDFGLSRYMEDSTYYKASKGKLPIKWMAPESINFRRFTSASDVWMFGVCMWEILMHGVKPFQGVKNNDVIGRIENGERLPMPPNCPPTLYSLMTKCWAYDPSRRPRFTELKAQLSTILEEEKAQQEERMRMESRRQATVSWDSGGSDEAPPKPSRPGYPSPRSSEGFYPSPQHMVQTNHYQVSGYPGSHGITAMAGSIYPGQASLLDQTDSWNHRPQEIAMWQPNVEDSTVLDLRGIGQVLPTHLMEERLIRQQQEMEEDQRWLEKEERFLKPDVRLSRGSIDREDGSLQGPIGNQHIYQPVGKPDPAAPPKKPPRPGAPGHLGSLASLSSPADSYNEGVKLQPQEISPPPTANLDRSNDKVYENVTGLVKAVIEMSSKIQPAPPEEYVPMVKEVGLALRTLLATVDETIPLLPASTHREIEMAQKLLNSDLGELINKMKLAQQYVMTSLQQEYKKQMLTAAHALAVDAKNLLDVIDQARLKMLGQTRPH

Consider `COC(=O)c1c(CC[C@@H](CO)NC(=O)N2CCC[C@H]2Cn2cc(C3(O)CCCCC3)nn2)oc(C(C)=O)c1C(=O)OC`, for which the composite z-score was 0.844 in the assay with Albumin (Bos taurus); -0.0328 in [2]; -0.0795 in [3]; 0.707 in assay [4]; 1.44 in assay [5]; 0.473 in assay [6]. The composite z-score is 1.28 in the assay on Sam68 (KHDRBS1); 1.09 in assay [7]; 1.04 in assay [8]; 0.794 in assay [9]; 0.759 in [10]; -0.0763 in [11]. Further, the composite z-score was 0.888 in assay [12]; 0.745 in [13]; 1.59 in assay [14]; 1.39 with Lefty1; -0.0239 in assay [16]. For the same compound, the composite Z-score in assay [1] is 0.506 (inactive). Further, the z-score is -0.403 in assay [15] and 0.97 (inactive) in [17].

As for `[N-]=[N+]=Nc1ccccc1C[C@]1(C(=O)N2CCOCC2)COC(c2ccc(OCCCO)cc2)=N1`, the composite z-score was 0.808 in the assay with Albumin (Bos taurus); 0.373 in [2]; -0.118 in [3]; 0.763 in assay [4]; 2.21 in assay [5]; -0.181 in [6]. Moreover, the composite z-score in the assay on Sam68 (KHDRBS1) is 1.29; in [7], -0.646; in assay [8], 0.99; in assay [9] it was 0.964; in assay [10], 1.24; in [11], 0.144. For the same compound, the composite z-score is 1.04 in assay [12]; 0.39 in assay [13]; -0.313 in assay [14]; -0.0478 in the assay on Lefty1; 0.606 in assay [16]. Also, the composite Z-score in [1] was 0.04 (inactive). Further, the z-score was 0.9 in assay [15] and -5.96 (inactive) in [17].

Take `COc1ccc([Si](C)(C)[C@@H]2[C@@H](CCO)O[C@]3(C(=O)N(Cc4ccccc4)c4ccc(N5C(=O)c6cccc7cccc5c67)cc43)[C@H]2C)cc1`: the composite z-score with Albumin (Bos taurus) is 0.511; in assay [2], -0.146; in assay [3] it was -0.155; in assay [4], -0.0746; in [5], 1.25; in assay [6], -0.3. In addition, the composite z-score is -0.239 in the assay on Sam68 (KHDRBS1); -0.215 in [7]; 1.01 in assay [8]; -0.435 in assay [9]; -0.0814 in assay [10]; 0.15 in assay [11]. In addition, the composite z-score in [12] is -0.304; in assay [13] it was -0.384; in assay [14] it was -0.176; in the assay with Lefty1, -0.52; in assay [16], 0.342. For the same compound, in assay [1], the composite Z-score is 0.708 (inactive). Also, the figures for the z-score in [15] and in assay [17] were -0.0894 and -1.04 (inactive), respectively.

Take `O=C1O[C@H](c2ccccc2)[C@H](c2ccccc2)N2[C@H]1[C@@H](C(=O)O)[C@]1(C(=O)Nc3ccc(C#CCCO)cc31)[C@H]2c1ccccc1OCCO`: the composite z-score with Albumin (Bos taurus) was 0.713; in [2], -0.19; in assay [3], -0.124; in assay [4] it was 0.729; in assay [5] it was 0.676; in assay [6] it was 0.681. Also, the composite z-score with Sam68 (KHDRBS1) is 0.794; in [7], -0.579; in [8] it was 0.991; in assay [9], 0.84; in assay [10], 0.0764; in assay [11], 0.0281. Also, the composite z-score in assay [12] is 0.289; in assay [13] it was 0.622; in assay [14], -0.0212; with Lefty1 it was 0.404; in [16] it was 0.842. Further, in [1], the composite Z-score is -0.308 (inactive). The z-score in assay [15] is -0.689; in assay [17], -0.747 (inactive).

Consider `CN1C(=O)C2C=CC(C(O)c3cccn3C)N(Nc3ccc([N+](=O)[O-])cc3[N+](=O)[O-])C2C1=O` (stereo not given), for which the composite z-score came to 0.38 with Albumin (Bos taurus); 0.0681 in assay [2]; 0.476 in assay [3]; 0.848 in [4]; 0.856 in [5]; 0.376 in [6]. Further, the composite z-score in the assay with Sam68 (KHDRBS1) was -0.0879; in assay [7], -0.248; in assay [8] it was -0.0516; in assay [9], 0.421; in assay [10] it was 0.414; in assay [11], 0.0533. Also, the composite z-score was -0.232 in [12]; -0.201 in assay [13]; 0.275 in assay [14]; -0.583 in the assay on Lefty1; 0.408 in assay [16]. The composite Z-score in assay [1] was -0.398 (inactive). Also, the z-score was 0.0408 in assay [15] and 0.679 (inactive) in assay [17].

On to `C[N+](C)(C)CCCCCCNC(=O)[C@@H]1C[C@@H]2C(=O)N3CCC[C@H]3C(=O)N2[C@@H]1c1ccc(O)cc1`, for which the composite z-score with Albumin (Bos taurus) was -0.245; in [2] it was 0.0591; in [3], -0.118; in assay [4], 0.684; in assay [5], 1.47; in assay [6] it was 0.326. The composite z-score in the assay on Sam68 (KHDRBS1) was found to be 0.904; in assay [7] it was 1.41; in assay [8], 0.818; in assay [9], 1.36; in assay [10], 0.451; in [11] it was 0.0225. The composite z-score in [12] was -0.472; in [13], 1.4; in assay [14] it was 1.42; with Lefty1, 1.3; in assay [16], 0.6. Further, the composite Z-score in [1] was 0.05 (inactive). The z-score was -1.19 in assay [15] and 0.824 (inactive) in assay [17].

Turning to `COCCOC(=O)N1C(=O)[C@@]2(c3cc(C#CCCO)ccc31)[C@H](C(=O)Nc1nc3ccccc3s1)[C@H]1C(=O)O[C@H](c3ccccc3)[C@H](c3ccccc3)N1[C@@H]2c1ccc(O)cc1`, the composite z-score was -0.767 with Albumin (Bos taurus); 0.177 in assay [2]; 0.0687 in assay [3]; 0.473 in assay [4]; 2.08 in assay [5]; 0.799 in assay [6]. Further, the composite z-score with Sam68 (KHDRBS1) worked out at 1.31; in assay [7], 0.791; in assay [8], 1.17; in [9], 2.54; in assay [10], 1.24; in assay [11], 0.978. Besides, the composite z-score in [12] was 0.919; in assay [13], 1.38; in assay [14], 1.28; in the assay with Lefty1, 1.05; in [16], 0.777. Further, the composite Z-score in assay [1] is 0.326 (inactive). Further, the z-score was -0.137 in assay [15] and 0.57 (inactive) in assay [17].

Turning to `C=CCNC(=O)[C@@H]1[C@H]2C(=O)O[C@H](c3ccccc3)[C@H](c3ccccc3)N2[C@H](c2ccccc2OCCO)[C@@]12C(=O)Nc1ccc(C#CCC(C(=O)OC)C(=O)OC)cc12`, the composite z-score with Albumin (Bos taurus) was -0.0735; in assay [2], 0.514; in [3] it was 0.283; in assay [4], 0.648; in [5], 1.66; in assay [6], 1.62. The composite z-score was 1.27 with Sam68 (KHDRBS1); -0.14 in assay [7]; 0.727 in assay [8]; 1.03 in [9]; 1.2 in assay [10]; 0.978 in assay [11]. Moreover, the composite z-score in assay [12] was 0.0251; in [13] it was 0.67; in assay [14], 0.335; in the assay with Lefty1, -0.0767; in assay [16], 0.551. Also, the composite Z-score in assay [1] is 0.822 (inactive). Besides, the figures for the z-score in assay [15] and in assay [17] were -1.44 and -0.238 (inactive), respectively.
